Source: PMC5540273 (PLoS ONE, 2017)

tested on: MERTK; conditions: concentration: 1 μM,replicates: in singlicate; n = 1
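Note: KINOMEscan kinase panel screen.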

Compound	%Inh
CCN(CC)CCOc1ccc(Nc2ncc3cc(-c4c(Cl)cccc4Cl)c(=O)n(C)c3n2)cc1 [SB-601273]	95.9%
CNC(=O)c1ccccc1Sc1ccc2c(/C=C/c3ccccn3)n[nH]c2c1	19%
C[C@@H](Oc1cc(-c2cnn(C3CCNCC3)c2)cnc1N)c1c(Cl)ccc(F)c1Cl	88%
C[C@@H]1CCN(C(=O)CC#N)C[C@@H]1N(C)c1ncnc2[nH]ccc12	0%
Cl.Cl.NC[C@H](CC1CCCCC1)NC(=O)c1cc(Br)c(-c2ccnc3[nH]ccc23)s1 [GSK1581427]	47%
C=CC(=O)Nc1cc2c(Nc3ccc(F)c(Cl)c3)ncnc2cc1OCCCN1CCOCC1 [GW781483]	0%
COc1ccc(C[C@@H](CN)NC(=O)c2cc(Br)c(-c3ccnc4[nH]ccc34)s2)cc1.Cl.Cl [GSK1389063]	70%
Cc1cc(C(=O)Nc2ccc(Oc3ccc4nc(NC(=O)C5CC5)cn4n3)cc2)nn1-c1ccccc1	88%
CCN(CC)CCCCNc1ncc2cc(-c3c(Cl)cccc3Cl)c(NC(=O)NC(C)(C)C)nc2n1	82%
CN(C)CC(O)COc1ccc(Nc2nccc(-c3cnn4nc(N5CCOCC5)ccc34)n2)cc1 (stereo not drawn) [GW767488]	32%
CC(C)N1C(=O)Cc2cc(Nc3ncc(C(F)(F)F)c(NCc4cccc(S(C)(=O)=O)c4)n3)ccc21	52%
C[C@H]1Oc2cc(cnc2N)-c2c(nn(C)c2C#N)CN(C)C(=O)c2ccc(F)cc21	20%
